Results as given in PubChem BioAssay AID743287 (Broad Institute, 2014).
“And” between values parts separate entries of the source, which are not always exact repeats. Identical values can stand only once. In all, about 370,000 compounds went through this assay and about 2,300 (0.62%) were called active.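 Rule for the calls: active = lowest replicate activation of at least 40%, so every replicate reaches that level; inactive = the rest.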 The list comes from a sample in which actives are over-represented; it also holds similar structures and randomly drawn compounds.

Experiment: primary screen for activators of insulin secretion dependent on glucose, INS-1E cells, GLuc reporter luminescence (AID 743287);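 note: 0% = median of neutral control wells and 100% = median of IBMX positive control wells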
Details: INS-1E GLuc reporter insulin secretion, 2-3 h, at 16.6 µM, active compounds read high

activation, inactive:
CC(C)C#Cc1ccc2c(c1)O[C@H](CN(C)CC1CCOCC1)[C@@H](C)CN([C@H](C)CO)S2(=O)=O -18.8%, Cc1ccc(CNC(=O)c2ccccc2CCc2ccccc2)cc1 -27.9%, CC(C)NC(=O)Nc1ccc2c(c1)C(=O)N(C)[C@H]1CC[C@H](CC(=O)NCC3CCCCC3)O[C@@H]1CO2 5.93%, CCCCc1nc(NCc2ccccc2)c(C#N)c2c1CCCC2 -17.4%, C[C@H](CO)N1C[C@H](C)[C@@H](CN(C)C)Oc2ncc(-c3cccc(F)c3)cc2C1=O -1.15%, Cc1ccc2c(Cl)c(C(=O)Nc3nn[nH]n3)sc2c1 -4.19%, C/C=C/c1ccc([C@@H]2[C@@H](CN(C)C(C)=O)N(C(=O)C3CC3)[C@H]2CO)cc1 -3.3%, C[C@@H]1CN([C@@H](C)CO)C(=O)c2cccc(NC(=O)C3CC3)c2O[C@@H]1CN(C)C 21.1%, CN(C)CCCNC(=O)C[C@H]1CC[C@H]2[C@@H](COC[C@H](O)CN2CC2CCCCC2)O1 1.49%, O=C(Nc1ccc(C(F)(F)F)cc1)N1[C@@H]2CNC[C@H]1C2c1ccc(-c2ccncc2)cc1 (stereo not given in full) 3.37% and 12.2%, COc1ccc(CCNC(=O)CCn2c(=O)oc3ccccc32)cc1OC 49.9%, COc1cccc(S(=O)(=O)N2[C@@H]3CNC[C@H]2C3c2ccc(-c3cccc(C(=O)N(C)C)c3)cc2)c1 (stereo not given in full) 11.3% and 0.645%, COc1ccccc1NC(=O)N1CCCCN2[C@@H](CO)[C@@H](c3ccc(C#Cc4ccccc4)cc3)[C@@H]2C1 -22.8%, Cc1ccc2c(C)c(C(=O)N(C)CCC3CCCCO3)oc2c1C (stereo not given) 0.532%, O=C(C[C@@H]1CC[C@H](NC(=O)C2CC2)[C@@H](CO)O1)NCc1ccncc1 -4.07%, O=C(C[C@@H]1CC[C@@H]2[C@H](COC[C@H](O)CN2S(=O)(=O)c2ccccc2)O1)N[C@H]1CCN(Cc2ccccc2)C1 4.06%, C[C@@H]1CN([C@H](C)CO)C(=O)c2cc(NC(=O)Cn3cnnn3)ccc2O[C@@H]1CN(C)C(=O)Nc1ccc2c(c1)OCO2 6.33%, COc1ccccc1-c1noc(CSc2nc(C)cc(=O)[nH]2)n1 5.85%, COc1ccc(S(=O)(=O)N(C)C[C@H]2Oc3c(NS(=O)(=O)c4cccs4)cccc3C(=O)N([C@H](C)CO)C[C@@H]2C)cc1 -10.4%, C=CCSc1nc(N)cc(=O)[nH]1 18%, CCCC#Cc1ccc([C@H]2[C@H]3CN(C(=O)Nc4cccc(F)c4)CC(=O)N3[C@H]2CO)cc1 -20.8%, CC(C)NC(=O)N(C)C[C@@H]1OCCCC[C@H](C)Oc2ccc(NC(=O)Nc3ccccc3)cc2C(=O)N([C@H](C)CO)C[C@@H]1C -11.5%, COc1ccc(S(=O)(=O)N(C)C)cc1NC(=O)COC(=O)c1n[nH]c2ccccc12 -5.72%, C[C@H](CO)N1C[C@H](C)[C@@H](CN(C)CC2CC2)Oc2ccc(NS(=O)(=O)c3cn(C)cn3)cc2CC1=O 9.55%, O=C(c1cnccn1)N1CC(=O)N2[C@H](C1)[C@@H](c1ccc(C#CC3CCCCC3)cc1)[C@@H]2CO 1.34%, CNC(=S)N/N=C/c1ccc(N2CCOCC2)s1 8.01%, COc1cccc(C#Cc2cnc3c(c2)C(=O)N([C@H](C)CO)C[C@@H](C)[C@@H](CN(C)C(=O)C2CCC2)O3)c1 -5.49%, CNC[C@@H]1Oc2cc(-c3ccccc3OC)ccc2S(=O)(=O)N([C@H](C)CO)C[C@H]1C 5.62%, COc1ccc(CCNC(=O)C(=O)NCc2ccccc2C)cc1OC 30.4%, COc1ccc(CN2CCCCC2C)cc1OC (stereo not given) 11.6%, COc1ccc(C(=O)Nc2ccc(C3(C#N)CCCC3)cc2)cc1OC -6.21%, COCCNC(=S)N(CCc1c(C)[nH]c2ccc(C)cc12)Cc1cccnc1 -2.95%, COc1ccccc1CNC(=O)C[C@H]1C[C@@H]2c3cc(NC(=O)Nc4ccccc4F)ccc3O[C@@H]2[C@H](CO)O1 13.4%, CC(=O)Nc1ccc2c(c1)C(=O)N(C)[C@H]1CC[C@H](CC(=O)NCc3ccccc3Cl)O[C@H]1CO2 -3.1%, COc1ccc(CN(C)C(=O)Cc2ccsc2)c(OC)c1OC -7.45%, C[C@@H]1CN([C@@H](C)CO)C(=O)c2cc(NC(=O)Nc3ccccc3)ccc2O[C@H]1CN(C)S(=O)(=O)c1ccccc1 6.36%, Cc1ccnc(NS(=O)(=O)c2ccc(NC(=O)c3ccc(S(=O)(=O)N(C)C)cc3)cc2)n1 7.95%, COc1ccc(CN(C)C[C@H]2OCCCC[C@H](C)Oc3ccc(NS(=O)(=O)c4ccc(C)cc4)cc3C(=O)N([C@@H](C)CO)C[C@H]2C)cc1 -29.4%, Cc1nc2ccccc2nc(=O)c1NNc1ccc([N+](=O)[O-])cc1 -4.75%, CSc1ccccc1C(=O)NCc1ccccc1 -6.59%

activation, active:
COc1ccccc1C(=O)NC(=S)NC12CC3CC(CC(C3)C1)C2 41.4%, CCOc1ccc(C(C)=O)cc1COC(=O)CN1C(=O)NC2(CCCC2)C1=O 241%, Cc1cccc(CS(=O)(=O)c2ncc(Cl)c(C(=O)Nc3ccc(F)cc3)n2)c1 44.8%, CCc1nc2c(OCCC3CCCCC3)cccn2c1N(C)C(=O)c1ccco1 42%, CC(=O)Nc1cc(-c2ccc(N3CCN(C)CC3)cc2)cn2c(-c3cccc(C(=O)N(C)C)c3)cnc12 40.3%, COCC(=O)N(C)C[C@H]1Oc2cc(Br)ccc2S(=O)(=O)N([C@H](C)CO)C[C@H]1C 46.1%, NCCCNC(=S)NCCCN(Cc1ccc(Cl)cc1)c1ccc(Br)cn1 57.1%, COc1ccc(CC(N)c2csc(NC(=O)Nc3ccc(C(C)C)cc3)n2)cc1 (stereo not given) 193%, CCn1c(SCC(=O)Nc2cccc(F)c2)nnc1-c1cc2cc(Br)ccc2o1 85.4%, Clc1ccc(Cl)c(Oc2ccc(Oc3nc(Cl)ccc3Cl)cc2)n1 43.2%
